The target in this experiment is Eukaryotic translation initiation factor 3 subunit I (UniProt P40217). As to the kind of experiment: cross-link between two proteins; cross-linking mass spectrometry.
Eukaryotic translation initiation factor 3 subunit I, sequence (P40217 whole entry): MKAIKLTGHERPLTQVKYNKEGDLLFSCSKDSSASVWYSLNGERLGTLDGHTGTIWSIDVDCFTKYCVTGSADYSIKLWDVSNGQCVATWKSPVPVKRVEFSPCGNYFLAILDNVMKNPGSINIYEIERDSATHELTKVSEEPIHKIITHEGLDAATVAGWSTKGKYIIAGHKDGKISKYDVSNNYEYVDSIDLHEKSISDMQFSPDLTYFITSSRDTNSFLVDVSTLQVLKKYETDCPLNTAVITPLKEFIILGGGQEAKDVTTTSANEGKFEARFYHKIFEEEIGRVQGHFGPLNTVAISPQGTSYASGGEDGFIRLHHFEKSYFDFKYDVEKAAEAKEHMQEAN

Eukaryotic translation initiation factor 3 subunit A, P38249, sequence (P38249 whole entry): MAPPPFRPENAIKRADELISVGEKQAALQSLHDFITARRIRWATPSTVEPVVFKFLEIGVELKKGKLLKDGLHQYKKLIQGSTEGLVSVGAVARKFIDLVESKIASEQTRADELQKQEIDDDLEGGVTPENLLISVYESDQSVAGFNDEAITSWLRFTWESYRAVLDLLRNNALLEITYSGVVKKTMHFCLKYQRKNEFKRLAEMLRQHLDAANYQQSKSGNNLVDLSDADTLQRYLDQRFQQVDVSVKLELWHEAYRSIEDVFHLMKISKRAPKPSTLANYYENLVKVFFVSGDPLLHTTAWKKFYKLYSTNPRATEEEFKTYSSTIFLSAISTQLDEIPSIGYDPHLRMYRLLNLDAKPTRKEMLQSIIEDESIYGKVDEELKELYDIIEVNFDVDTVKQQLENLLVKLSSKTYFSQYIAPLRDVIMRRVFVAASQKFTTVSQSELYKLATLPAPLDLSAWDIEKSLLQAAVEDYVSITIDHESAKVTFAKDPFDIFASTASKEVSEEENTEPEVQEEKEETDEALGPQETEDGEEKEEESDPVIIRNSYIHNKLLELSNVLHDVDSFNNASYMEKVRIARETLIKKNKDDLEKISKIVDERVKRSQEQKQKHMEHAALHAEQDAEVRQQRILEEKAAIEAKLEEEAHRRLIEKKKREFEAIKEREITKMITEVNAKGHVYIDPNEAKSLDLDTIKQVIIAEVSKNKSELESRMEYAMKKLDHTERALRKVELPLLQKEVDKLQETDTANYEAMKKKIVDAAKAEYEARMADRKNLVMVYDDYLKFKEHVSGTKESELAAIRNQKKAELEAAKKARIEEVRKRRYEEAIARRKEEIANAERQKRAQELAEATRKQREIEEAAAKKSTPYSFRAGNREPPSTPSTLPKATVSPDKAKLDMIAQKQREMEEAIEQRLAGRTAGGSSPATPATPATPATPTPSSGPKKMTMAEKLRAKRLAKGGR

As to “Eukaryotic translation initiation factor 3 subunit A, P38249”, the “listed as a hit” value is “yes”.
